Laboratory results taken from publication PMC7819943, “Rice protein-binding microarrays: a tool to detect cis-acting elements near promoter regions in rice”.
The full ranking holds about 39,000 sequences; the median of “fluorescence intensity (a.u.)” is about 4,300, and the highest 2% start at about 39,000. What follows is part of a selection rich in the highest values, with near analogues and random picks from the rest.

molecular target: T1, OsSMF1 (Oryza sativa, UniProt Q6ZLB0 1-436); assay: protein-binding microarray (RPBM); PBS, 2% BSA, 51.3 ng/ul salmon testes DNA, 50 uM zinc acetate, 200 nM TF, 25 C, 1 h; high values mean tight binding; settings: protein: recombinant; tags: N-terminal polyhistidine and DsRed monomer fusion (pET32a); chain copies: 2; label: CyDye5-dUTP incorporated in the synthesized complementary strand; 3' TTTTT single-stranded linker to array surface; dsDNA, one strand shown
T1 sequence: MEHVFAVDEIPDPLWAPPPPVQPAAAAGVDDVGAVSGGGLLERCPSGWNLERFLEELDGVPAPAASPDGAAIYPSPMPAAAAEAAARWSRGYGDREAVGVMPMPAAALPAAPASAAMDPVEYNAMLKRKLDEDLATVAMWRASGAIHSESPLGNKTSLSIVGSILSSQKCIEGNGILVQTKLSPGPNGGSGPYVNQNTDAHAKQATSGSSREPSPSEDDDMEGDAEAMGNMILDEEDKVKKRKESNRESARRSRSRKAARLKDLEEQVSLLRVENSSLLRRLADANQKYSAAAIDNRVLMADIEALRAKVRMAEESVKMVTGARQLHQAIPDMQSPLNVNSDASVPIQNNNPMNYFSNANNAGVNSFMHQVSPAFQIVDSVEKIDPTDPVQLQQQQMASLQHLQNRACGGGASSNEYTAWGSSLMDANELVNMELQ
How it was run: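 The binding signal is fluorescence intensity per feature, in arbitrary units, read on an Axon 4000B scanner. Polyhistidine- and DsRed-tagged transcription factors (N-terminal fusions) from E. coli BL21-CodonPlus were purified on Ni–NTA and applied at 200 nM for 1 h at 25 °C to a double-stranded, BSA-blocked custom Agilent array in buffer with 50 µM zinc acetate.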

Sequence | binding signal
CACGCCAACGCCCAAGCCCACCAACCCAAGTTGAGTCGTGCGGAGTCACCTAGTGCAG | 3360 fluorescence intensity (a.u.)
CACCGCGACGCACATACCCACCCGCCGGCCACGCACGAGACGGAGTCACCTAGTGCAG | 4460 fluorescence intensity (a.u.)
CCAAACTAATTAAGACAGCCAACTCACCTCCATCATATAACGGAGTCACCTAGTGCAG | 65500 fluorescence intensity (a.u.)
AAGAGAAAATTCAAGAAATATCATTACCAAAGTCCAAGAACGGAGTCACCTAGTGCAG | 52800 fluorescence intensity (a.u.)
TAACACAACTATTTACTCAGCTCACGTGTTTCATTAACAACGGAGTCACCTAGTGCAG | 3340 fluorescence intensity (a.u.)
GGATAAGCACCGACGATTTGGTGGTAGATCTATATGGGTACGGAGTCACCTAGTGCAG | 48000 fluorescence intensity (a.u.)
GTTGAGGTCTCGCGCTCCCGTCCTCGTCTCGTCCTCTCCCCGGAGTCACCTAGTGCAG | 21500 fluorescence intensity (a.u.)
CCTCCTTTTCTTCTCCACGTATACAATCAGTCTAGTTGGACGGAGTCACCTAGTGCAG | 5040 fluorescence intensity (a.u.)
GTATTGGAGCTCTACAGTTCGGTCTACTCCTCTCTGTTGCCGGAGTCACCTAGTGCAG | 27500 fluorescence intensity (a.u.)
GGCTCCGTCTTATCCTAACAACGCCAAGGGGCCACGTATGCGGAGTCACCTAGTGCAG | 7210 fluorescence intensity (a.u.)
TAGTCCAATCCATCGTGTTTCCACGTGGCGACCCAACCCCCGGAGTCACCTAGTGCAG | 40000 fluorescence intensity (a.u.)
GTCTGGATCAGAGCTGTCCACATTGGTTGTATTCCTCTTTCGGAGTCACCTAGTGCAG | 3620 fluorescence intensity (a.u.)
ATAGTATAAAAGTAATGTGATGTGGCTTTATGAGAGAAAACGGAGTCACCTAGTGCAG | 3780 fluorescence intensity (a.u.)
TGCATGTACGATACTGGAGCTGATCCTCGCCATCATATCCCGGAGTCACCTAGTGCAG | 3160 fluorescence intensity (a.u.)
ACACTCCAGCATAGTTAATGTTTACTGCTAGGAGGATTCACGGAGTCACCTAGTGCAG | 25600 fluorescence intensity (a.u.)
AATCTATGCATATATATATATATATATATGTCTAGATTCACGGAGTCACCTAGTGCAG | 3240 fluorescence intensity (a.u.)
ACGCGCGGGCGTGGCTGACGTGGCCCGGAGAAGGCGGAGGCGGAGTCACCTAGTGCAG | 5770 fluorescence intensity (a.u.)
ACATGCCGCTAGGAAATATCCCATCCGGTGCCTGTCTAGACGGAGTCACCTAGTGCAG | 3150 fluorescence intensity (a.u.)
AAGCTAGCGGTCACCCAGTCAGCTCACCCCGAGACGCACCCGGAGTCACCTAGTGCAG | 4400 fluorescence intensity (a.u.)
GAATTACAAGGATGGTAAGGTTTGGTCTTTCAAAGTCTTACGGAGTCACCTAGTGCAG | 40100 fluorescence intensity (a.u.)
GCAAAATGTCAGGCCGACACAACCCGTCATACTCTTCATGCGGAGTCACCTAGTGCAG | 3480 fluorescence intensity (a.u.)

Sequence | binding signal
TTCCAACACTAGGATGGTATATGAACCACCAGGATACAAACGGAGTCACCTAGTGCAG | 41800 fluorescence intensity (a.u.)
AGATCCCGAATTCGTGCCACGTGATCTGCCGTCGTGTATTCGGAGTCACCTAGTGCAG | 6050 fluorescence intensity (a.u.)
ATGCTATTATATAAGAGAAAATATAATGATGCTGGCCGTGCGGAGTCACCTAGTGCAG | 3240 fluorescence intensity (a.u.)
GCCTAACCCTAACCCTAGCCGCCACCGCTCAACCGCCTCCCGGAGTCACCTAGTGCAG | 65100 fluorescence intensity (a.u.)
AAATAGAAAGCCCAAACGGATATTTCTTCCTGAGAGCCACCGGAGTCACCTAGTGCAG | 35600 fluorescence intensity (a.u.)
TTGCGACGGCCATCCTCCGCGCGCGTGACACCAACGCCACCGGAGTCACCTAGTGCAG | 4880 fluorescence intensity (a.u.)
CGATGAGCACCGCAGCGATTGACATATTGCAATATCGTTCCGGAGTCACCTAGTGCAG | 3550 fluorescence intensity (a.u.)
CCTTGCCGCCGGCCAATTTATTGACTCACCGAGAAGTTTGCGGAGTCACCTAGTGCAG | 5600 fluorescence intensity (a.u.)
TCTAACCCCGCCTGCAGATCCGCTCCATCGATTCCCTCCCCGGAGTCACCTAGTGCAG | 31700 fluorescence intensity (a.u.)
CATTTATAACTTTGCTGTGTTTCACTGATGCAGGTTTTATCGGAGTCACCTAGTGCAG | 3490 fluorescence intensity (a.u.)
CCGCGCTCACCTGCCGGGCGTGGCGCGCCGCGGTGGCCTCCGGAGTCACCTAGTGCAG | 3140 fluorescence intensity (a.u.)
CTGGTCGGCGCGGGCACGCGCTTGCGGAGGCTGGGGAGTCCGGAGTCACCTAGTGCAG | 39700 fluorescence intensity (a.u.)
CTCGCTCGCCTGCCTCCCCACCTCACCAGCTCACCCCACGCGGAGTCACCTAGTGCAG | 4810 fluorescence intensity (a.u.)
GCCCGCCCGTCCCGTCCGACGTCCGCGTCACGCACGCGCGCGGAGTCACCTAGTGCAG | 7940 fluorescence intensity (a.u.)
ACCCACACCTCGTCCCCGTCACCTCCTATATCATCGTCATCGGAGTCACCTAGTGCAG | 6470 fluorescence intensity (a.u.)
TATGTTCATTTCCTTATTTGCCTCTCGTCATGTCTCTTGACGGAGTCACCTAGTGCAG | 3420 fluorescence intensity (a.u.)
GGATTTAACACTAGAGACCCTAATTTTGCTGCTCAGGCGACGGAGTCACCTAGTGCAG | 28500 fluorescence intensity (a.u.)
ATGCACACACATACAACGAAAACCAGAGATCAACAGGTGCCGGAGTCACCTAGTGCAG | 45100 fluorescence intensity (a.u.)
TTTCTAATTCGTCATTCACCTCTCTCCTCCATCTCTACCCCGGAGTCACCTAGTGCAG | 3520 fluorescence intensity (a.u.)
AGGCGGTTTTGGCTGATGTGGCGTCTACGTGGCTTGTTTGCGGAGTCACCTAGTGCAG | 25300 fluorescence intensity (a.u.)
CATTATACTGTTCATAAACATGAATATCACAACCTGTTCTCGGAGTCACCTAGTGCAG | 21100 fluorescence intensity (a.u.)
